# From PubChem BioAssay (NCATS)
# “And” between values parts separate entries of the source, which are not always exact repeats. Equal entries are not always repeated. Unmarked numbers belong to inactive results. Results filed as inconclusive are left out. The source made the active and inactive calls. Unless noted, calls come from the whole dose curve; as a rule, active = well fitted curve in the direction sought with a large enough effect; inconclusive = small, poorly fitted or top-dose-only effect, or another doubt; inactive = no such curve, though single readings can be large; an effect the other way counts as inactive or inconclusive.
# Columns and labels:
# CASKI = assay: Primary qHTS to identify gynecologic anti-cancer compounds using libraries of approved drugs and bioactive compounds (AID 1345084); settings: Gynecologic cancer cell panel viability, ATPlite luminescence, 48 h; series mostly up to 57.5 µM; note: nearly all actives have a fitted effect of over 55% in size; note: potency is the fitted concentration of half-maximal effect
# How it was run: (§1)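 Luminescence from the ATPlite ATP-monitoring reagent indicates viable cell number; lower signal means cytotoxicity. Cells received compound 16 h after seeding and were exposed for 48 h across five concentrations.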
# HeLa = assay: as above; settings: Gynecologic cancer cell panel viability, ATPlite luminescence, 48 h; series mostly up to 57.5 µM
# How it was run: as §1
# JEG-3 = assay: as above; settings: Gynecologic cancer cell panel viability, ATPlite luminescence, 48 h; series mostly up to 57.5 µM
# How it was run: as §1
# OV90 = assay: as above; settings: Gynecologic cancer cell panel viability, ATPlite luminescence, 48 h; series mostly up to 57.5 µM
# How it was run: as §1
# PA-1 = assay: as above; settings: Gynecologic cancer cell panel viability, ATPlite luminescence, 48 h; series mostly up to 57.5 µM
# How it was run: as §1
# SKOV3 = assay: as above; settings: Gynecologic cancer cell panel viability, ATPlite luminescence, 48 h; series mostly up to 57.5 µM
# How it was run: as §1
# Tov-21-G = assay: as above; settings: Gynecologic cancer cell panel viability, ATPlite luminescence, 48 h; series mostly up to 57.5 µM
# How it was run: as §1
# Tov112D = assay: as above; settings: Gynecologic cancer cell panel viability, ATPlite luminescence, 48 h; series mostly up to 57.5 µM
# How it was run: as §1
# [1] = Drug repurposing screens with cells derived from glioblastoma tumor samples (AID 1345199); settings: GBM patient neurospheres viability, ATP luminescence, 48 h; note: nearly all actives have a fitted effect of over 40% in size; note: potency is the fitted concentration of half-maximal effect; for activity, negative = cell killing: % is set by controls: 0 for no effect and ±100 for the full control effect
# How it was run: (§2)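 Primary testing used CD133+ neurospheres from four GBM patients, seven concentrations, 48 h exposure and ATP-based viability; confirmation added three slower-growing patient lines.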
# astro = assay: as above; settings: viability, ATP luminescence, 48 h; series mostly up to 45.9 µM
# How it was run: as §2
# [2] = biological target: Nuclear receptor subfamily 1 group I member 2 (Rattus norvegicus) (UniProt Q9R1A7); assay: qHTS assay for small molecule activators of the rat pregnane X receptor (rPXR) signaling pathway (AID 651751; call rule not given here; note: 0% is about no effect); settings: rPXR reporter cells, luciferase (One-Glo), 24 h
# Chain of Nuclear receptor subfamily 1 group I member 2 (Rattus norvegicus) (Q9R1A7 whole entry, looked up): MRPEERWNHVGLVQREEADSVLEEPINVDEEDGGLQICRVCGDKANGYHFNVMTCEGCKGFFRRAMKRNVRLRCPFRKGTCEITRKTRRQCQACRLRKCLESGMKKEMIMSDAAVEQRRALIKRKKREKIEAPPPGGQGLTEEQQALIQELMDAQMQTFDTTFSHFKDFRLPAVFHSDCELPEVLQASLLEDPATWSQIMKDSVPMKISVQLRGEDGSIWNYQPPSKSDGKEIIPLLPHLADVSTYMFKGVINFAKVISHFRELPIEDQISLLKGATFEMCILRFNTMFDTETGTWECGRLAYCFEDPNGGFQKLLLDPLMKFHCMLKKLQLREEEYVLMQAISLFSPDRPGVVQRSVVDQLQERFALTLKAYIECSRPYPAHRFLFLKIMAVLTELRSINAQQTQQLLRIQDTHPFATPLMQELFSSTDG
# [3] = qHTS assay to identify inhibitors of the type 1 interferon - major histocompatibility complex class I in skeletal muscle: Counter screen cell viability and HiBit confirmation (AID 1347412); settings: iHSKM muscle cells + IFN-b, HiBiT or CellTiter-Glo, 24 h; for activity change, negative = inhibition: at 45.9 µM (top of the series); note: potency is the fitted concentration of half-maximal effect; for activity change, negative = inhibition: % is set by controls: 0 for no effect and ±100 for the full control effect; for all read-outs here: nearly all actives have a fitted effect of over 60% in size
# How it was run: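 HLA-B*08:01–HiBiT knock-in immortalized human myoblasts (C25cl48) stimulated with 4.0 ng/ml human IFN-beta and dosed with compound in a 12-point 1:3 titration (top final 46 uM). After 24 hrs at 37 C, HiBiT lytic luminescence or CellTiter Glo ATP read out.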
# [4] = qHTS assay for small molecule activators of the human pregnane X receptor (PXR) signaling pathway (AID 720659; call rule not given here; note: 0% is about no effect)
# Hek293T = assay: Primary qHTS to identify gynecologic anti-cancer compounds using libraries of approved drugs and bioactive compounds (AID 1345084); settings: Gynecologic cancer cell panel viability, ATPlite luminescence, 48 h, control line for the selectivity index; series mostly up to 57.5 µM; note: nearly all actives have a fitted effect of over 55% in size; note: potency is the fitted concentration of half-maximal effect
# How it was run: as §1
# [5] = at 45.9 µM (top of the series), tumour line B
# [6] = at 45.9 µM (top of the series), tumour line D
# [7] = at 46 µM (top of the series), tumour line A
# [8] = at 46.1 µM (top of the series), tumour line C
smiles,measurement,setting,value
CC(C)OC(=O)C(C)(C)Oc1ccc(C(=O)c2ccc(Cl)cc2)cc1,Potency,CASKI,inactive
same,Potency,HeLa,inactive
same,Potency,JEG-3,inactive
same,Potency,OV90,inactive
same,Potency,PA-1,inactive
same,Potency,SKOV3,inactive
same,Potency,Tov-21-G,inactive
same,Potency,Tov112D,inactive
same,"activity, negative = cell killing",[1]; [5],-21.9%
same,Potency,[1]; tumour line A,11.2 µM (active)
same,Potency,astro,inactive
same,max response,[2],-0.28%
NS(=O)(=O)c1ccc(NC2=CC(=O)c3ccccc3C2=O)cc1,Potency,[3]; HiBiT,3.52 µM (active)
same,Potency,[3]; Viability,4.97 µM (active)
COc1ccc(-c2nc(N3CCOCC3)c3sc(CN(C)c4ncc(C(=O)NO)cn4)cc3n2)cn1,Potency,[3]; HiBiT,0.0279 µM (active)
Cc1ccc(C(=O)Nc2cccc(C(F)(F)F)c2)cc1Nc1nc(-c2cccnc2)nc2c1cnn2C,"activity change, negative = inhibition",[3]; HiBiT,-9.48%
same,"activity change, negative = inhibition",[3]; Viability,-7.92%
O=C(Nc1cccc(Br)c1)c1cccc(S(=O)(=O)N2CCCCCC2)c1,Potency,HeLa,inactive
same,Potency,JEG-3,inactive
same,Potency,Tov-21-G,inactive
same,Potency,Tov112D,inactive
NC[C@@H]1O[C@@H](O[C@H]2[C@@H](O)[C@H](O[C@@H]3[C@@H](O)[C@@H](N)C[C@H](N)[C@H]3O[C@H]3O[C@H](CN)[C@@H](O)[C@@H](O)[C@H]3N)O[C@H]2CO)[C@H](N)[C@@H](O)[C@@H]1O,"activity, negative = cell killing",[1]; [5],5.16%
same,"activity, negative = cell killing",[1]; [6],4.28%
same,"activity, negative = cell killing",[1]; [7],-29.1%
same,"activity, negative = cell killing",[1]; [8],9.32%
same,Potency,astro,inactive
O=c1cc(-c2ccc(O)cc2)oc2cc(O)cc(O)c12,max response,[2],-6.83% and -1.04%
O=C(O)c1ccccc1C(=O)Nc1ccc(-c2ccccc2)cc1,Potency,SKOV3,25.1 µM (active)
same,Potency,[3]; HiBiT,14 µM (active)
same,"activity change, negative = inhibition",[3]; Viability,-4.23%
C[N+]1(C)[C@@H]2CC(OC(=O)[C@H](CO)c3ccccc3)C[C@H]1[C@H]1O[C@@H]12 (stereo partly specified),"activity, negative = cell killing",[1]; [5],-9.31%
same,"activity, negative = cell killing",[1]; [6],-20.1%
same,"activity, negative = cell killing",[1]; [7],-28.4%
same,"activity, negative = cell killing",[1]; [8],-22.8%
same,Potency,astro,inactive
O=c1c(-c2ccc(O)cc2)coc2cc(O)ccc12,max response,[2],6.21% and 11.9%
N#C[C@H]1C[C@H]2C[C@@H]2N1C(=O)[C@@H](N)C12CC3CC(CC(O)(C3)C1)C2,"activity, negative = cell killing",[1]; [5],-2.78%
same,"activity, negative = cell killing",[1]; [6],-16.4%
same,"activity, negative = cell killing",[1]; [7],-21.1%
same,"activity, negative = cell killing",[1]; [8],4.9%
same,Potency,astro,inactive
CC(C(=O)O)c1ccc(-c2ccccc2)c(F)c1 (stereo unspecified),"activity, negative = cell killing","[1]; at 20 µM (top of the series), tumour line C",-24.7%
same,"activity, negative = cell killing","[1]; at 21.2 µM (top of the series), tumour line B",-12.6%
same,"activity, negative = cell killing","[1]; at 21.2 µM (top of the series), tumour line D",-11%
same,"activity, negative = cell killing","[1]; at 21.3 µM (top of the series), tumour line A",-20.3%
same,Potency,astro,inactive
O=C(O)c1cc(O)c2c(c1)C(=O)c1cccc(O)c1C2=O,max response,[2],-2.8%
same,outcome,[4],inactive
O=C1c2ccccc2-[n+]2ccc3c([nH]c4ccccc43)c21,Potency,[3]; HiBiT,1.57 µM (active)
same,Potency,[3]; Viability,2.22 µM (active)
Cc1nnc(C(C)C)n1C1C[C@H]2CC[C@@H](C1)N2CC[C@H](NC(=O)C1CCC(F)(F)CC1)c1ccccc1 (stereo partly specified),"activity, negative = cell killing",[1]; [5],-4.81%
same,"activity, negative = cell killing",[1]; [6],-11.6%
same,"activity, negative = cell killing",[1]; [8],5.31%
same,Potency,astro,inactive
O=c1cc(CN2CCOCC2)occ1OCCCCCSc1ccnc2cc(C(F)(F)F)ccc12,Potency,Hek293T,31.6 µM (active)
same,Potency,Tov-21-G,inactive
same,Potency,Tov112D,inactive
CCOC(=O)O[C@]1(C(=O)OCCl)CC[C@@H]2[C@H]3CCC4=CC(=O)C=C[C@]4(C)[C@@H]3[C@@H](O)C[C@@]21C,"activity, negative = cell killing",[1]; [5],-4.15%
same,"activity, negative = cell killing",[1]; [6],8.73%
same,"activity, negative = cell killing",[1]; [7],-8.19%
same,"activity, negative = cell killing",[1]; [8],1.62%
same,Potency,astro,inactive
O=C(O)c1c(Cl)c(Cl)c(Cl)c(Cl)c1-c1c2cc(I)c(=O)c(I)c-2oc2c(I)c(O)c(I)cc12,"activity, negative = cell killing",[1]; [8],-28.5%
COc1ccc(Cc2nccc3cc(OC)c(OC)cc23)cc1OC,"activity change, negative = inhibition",[3]; HiBiT,-26.2%
same,"activity change, negative = inhibition",[3]; Viability,-0.43%
CN1[C@@H]2CCC[C@@H]1CC(NC(=O)c1nn(C)c3ccccc13)C2 (stereo partly specified),"activity, negative = cell killing",[1]; [5],0.357%
same,"activity, negative = cell killing",[1]; [6],2.65%
same,"activity, negative = cell killing",[1]; [8],-11.6%
same,Potency,[1]; tumour line A,12.6 µM (active)
same,Potency,astro,inactive
C[C@H](NC(=O)C(=O)Nc1ccccc1C(C)(C)C)C(=O)N[C@@H](CC(=O)O)C(=O)COc1c(F)c(F)cc(F)c1F,"activity change, negative = inhibition",[3]; HiBiT,-0.932%
same,"activity change, negative = inhibition",[3]; Viability,0.0107%
NS(=O)(=O)c1cccc2c1C(=O)c1cccc(O)c1C2=O,Potency,[3]; HiBiT,0.557 µM (active)
same,Potency,[3]; Viability,0.496 µM (active)
CO[C@H]1C(=O)[C@]2(C)[C@@H](OC)C[C@H]3OC[C@@]3(OC(C)=O)[C@H]2[C@H](OC(=O)c2ccccc2)[C@]2(O)C[C@H](OC(=O)[C@H](O)[C@@H](NC(=O)OC(C)(C)C)c3ccccc3)C(C)=C1C2(C)C,"activity change, negative = inhibition",[3]; Viability,-18.6%
O=c1cc(-c2ccccc2)oc2cc(O)cc(O)c12,max response,[2],-2.91%
